Laboratory results: paper PMC7862700, “An all-to-all approach to the identification of sequence-specific readers for epigenetic DNA modifications on cytosine”

Key:
Test in all cases: DAPPL (digital affinity profiling via proximity ligation, sequencing); 10 mM Tris-HCl pH 7.5, 50 mM NaCl, 1 mM DTT, 4% glycerol, room temperature, 30 min; GST-TFs on glutathione beads, 16-mer random dsDNA library, 0.1% formaldehyde crosslink after washing; high values mean tight binding
[1] = target: T1, FEV (Homo sapiens, UniProt Q99581 1-238); conditions: protein: recombinant; tags: N-terminal GST; dsDNA, one strand shown
T1 sequence: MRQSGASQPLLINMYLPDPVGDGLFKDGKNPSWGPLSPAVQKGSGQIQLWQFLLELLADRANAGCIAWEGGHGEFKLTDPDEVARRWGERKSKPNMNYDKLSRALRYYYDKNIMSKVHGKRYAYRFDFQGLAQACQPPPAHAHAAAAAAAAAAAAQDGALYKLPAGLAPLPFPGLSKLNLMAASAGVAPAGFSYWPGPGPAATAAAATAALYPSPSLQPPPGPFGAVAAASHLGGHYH
Procedure, shortened: (§1)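 Binding signal is each hexamer's read frequency for a factor divided by its frequency in the tag-only sample. The factors were GST-fused human transcription factors from yeast, captured on glutathione beads, DNA-barcoded and pooled with that sample. Pools were incubated with 200 nmole of a random double-stranded 16-mer DNA library in Tris/NaCl/DTT/glycerol buffer at room temperature for 30 min, then washed, crosslinked with 0.1% formaldehyde, proximity-ligated with BsaI/T4 ligase (1 h, 37 °C), PCR-amplified and sequenced on an Illumina NextSeq500.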

[2] = target: ETV5 (Homo sapiens, UniProt P41161 1-510); conditions: protein: recombinant; tags: N-terminal GST; dsDNA, one strand shown
Procedure, shortened: as §1

[3] = target: HSF1 (Homo sapiens, UniProt Q00613 1-529); conditions: protein: recombinant; tags: N-terminal GST; chain copies: 3; dsDNA, one strand shown
Procedure, shortened: as §1

[4] = target: T2, SPIC (Homo sapiens, UniProt Q8N5J4 1-248); conditions: protein: recombinant; tags: N-terminal GST; dsDNA, one strand shown
T2 sequence: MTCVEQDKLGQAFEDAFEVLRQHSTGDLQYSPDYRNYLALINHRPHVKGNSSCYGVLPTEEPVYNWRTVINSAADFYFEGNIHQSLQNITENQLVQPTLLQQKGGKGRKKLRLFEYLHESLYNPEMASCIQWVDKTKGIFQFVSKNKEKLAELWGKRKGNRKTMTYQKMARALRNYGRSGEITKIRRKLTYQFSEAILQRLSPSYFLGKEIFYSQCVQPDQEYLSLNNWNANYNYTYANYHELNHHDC
Procedure, shortened: as §1

[5] = target: ELF4 (Homo sapiens, UniProt Q99607 1-663); conditions: protein: recombinant; tags: N-terminal GST; dsDNA, one strand shown
Procedure, shortened: as §1

[6] = target: T3, ELK4 (Homo sapiens, UniProt P28324-2 1-405); conditions: protein: recombinant; tags: N-terminal GST; dsDNA, one strand shown
T3 sequence: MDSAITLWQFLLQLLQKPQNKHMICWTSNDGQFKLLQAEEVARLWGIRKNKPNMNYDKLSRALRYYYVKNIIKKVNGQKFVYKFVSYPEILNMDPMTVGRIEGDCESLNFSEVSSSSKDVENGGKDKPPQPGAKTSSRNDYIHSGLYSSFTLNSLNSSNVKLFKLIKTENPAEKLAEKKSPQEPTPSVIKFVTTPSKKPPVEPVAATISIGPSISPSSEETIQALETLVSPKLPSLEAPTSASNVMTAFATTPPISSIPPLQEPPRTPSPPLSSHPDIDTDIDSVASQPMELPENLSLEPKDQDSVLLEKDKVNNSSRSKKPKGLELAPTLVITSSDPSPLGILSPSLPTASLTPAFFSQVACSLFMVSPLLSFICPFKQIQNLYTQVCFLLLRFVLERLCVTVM
Procedure, shortened: as §1

[7] = target: T4, ETV2 (Homo sapiens, UniProt O00321 1-342); conditions: protein: recombinant; tags: N-terminal GST; dsDNA, one strand shown
T4 sequence: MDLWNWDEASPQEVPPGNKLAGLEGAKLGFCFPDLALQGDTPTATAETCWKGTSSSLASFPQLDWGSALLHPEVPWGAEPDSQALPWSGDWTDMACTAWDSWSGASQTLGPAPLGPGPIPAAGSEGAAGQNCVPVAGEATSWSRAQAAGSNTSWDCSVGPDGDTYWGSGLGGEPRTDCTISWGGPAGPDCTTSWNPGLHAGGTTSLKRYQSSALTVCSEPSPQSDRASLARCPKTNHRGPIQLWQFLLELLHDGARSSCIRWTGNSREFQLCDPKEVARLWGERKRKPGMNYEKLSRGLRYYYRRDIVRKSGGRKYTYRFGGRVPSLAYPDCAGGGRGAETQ
Procedure, shortened: as §1

[8] = target: T5, ELF3 (Homo sapiens, UniProt P78545 1-371); conditions: protein: recombinant; tags: N-terminal GST; dsDNA, one strand shown
T5 sequence: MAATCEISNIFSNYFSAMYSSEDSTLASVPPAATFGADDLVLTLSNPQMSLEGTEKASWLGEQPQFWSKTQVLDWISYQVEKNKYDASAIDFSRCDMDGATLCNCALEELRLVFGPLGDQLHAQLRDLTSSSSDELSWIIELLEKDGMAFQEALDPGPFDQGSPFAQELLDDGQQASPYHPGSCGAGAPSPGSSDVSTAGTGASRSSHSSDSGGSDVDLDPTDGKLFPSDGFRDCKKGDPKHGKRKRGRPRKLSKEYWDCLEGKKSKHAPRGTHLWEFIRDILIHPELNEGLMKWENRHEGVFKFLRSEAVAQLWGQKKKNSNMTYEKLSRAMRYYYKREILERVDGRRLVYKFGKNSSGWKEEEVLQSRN
Procedure, shortened: as §1

[9] = target: CRX (Homo sapiens, UniProt O43186 1-299); conditions: protein: recombinant; tags: N-terminal GST; dsDNA, one strand shown
Procedure, shortened: as §1

[10] = target: ETV1 (Homo sapiens, UniProt P50549 1-477); conditions: protein: recombinant; tags: N-terminal GST; dsDNA, one strand shown
Procedure, shortened: as §1

[11] = target: T6, ERF (Homo sapiens, UniProt P50548 1-548); conditions: protein: recombinant; tags: N-terminal GST; dsDNA, one strand shown
T6 sequence: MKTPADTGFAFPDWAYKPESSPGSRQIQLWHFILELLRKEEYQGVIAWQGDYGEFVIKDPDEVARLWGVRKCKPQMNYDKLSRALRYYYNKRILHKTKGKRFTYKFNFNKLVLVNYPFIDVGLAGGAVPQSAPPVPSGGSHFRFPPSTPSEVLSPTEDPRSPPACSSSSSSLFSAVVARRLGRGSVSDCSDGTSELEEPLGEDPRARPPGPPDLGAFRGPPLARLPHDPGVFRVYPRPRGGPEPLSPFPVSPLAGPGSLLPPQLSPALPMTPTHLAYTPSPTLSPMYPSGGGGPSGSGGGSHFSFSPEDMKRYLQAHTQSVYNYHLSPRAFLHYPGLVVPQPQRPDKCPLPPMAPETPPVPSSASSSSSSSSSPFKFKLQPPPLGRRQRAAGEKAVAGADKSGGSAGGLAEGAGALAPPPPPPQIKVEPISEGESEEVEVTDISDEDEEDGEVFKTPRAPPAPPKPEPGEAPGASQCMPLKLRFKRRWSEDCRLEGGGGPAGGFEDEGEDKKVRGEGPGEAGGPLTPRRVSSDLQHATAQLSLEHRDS
Procedure, shortened: as §1

[12] = target: T7, ETV3L (Homo sapiens, UniProt Q6ZN32 1-361); conditions: protein: recombinant; tags: N-terminal GST; dsDNA, one strand shown
T7 sequence: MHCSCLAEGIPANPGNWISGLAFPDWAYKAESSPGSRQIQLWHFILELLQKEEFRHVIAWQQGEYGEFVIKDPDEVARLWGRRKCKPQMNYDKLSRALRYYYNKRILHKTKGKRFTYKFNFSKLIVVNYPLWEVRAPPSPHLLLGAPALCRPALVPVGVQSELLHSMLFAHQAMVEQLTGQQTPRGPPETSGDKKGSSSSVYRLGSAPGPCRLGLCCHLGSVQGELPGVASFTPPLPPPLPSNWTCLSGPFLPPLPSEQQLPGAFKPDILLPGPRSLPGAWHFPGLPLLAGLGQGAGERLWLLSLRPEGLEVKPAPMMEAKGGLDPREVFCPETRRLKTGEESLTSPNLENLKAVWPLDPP
Procedure, shortened: as §1

[13] = target: T8, ETS2 (Homo sapiens, UniProt P15036 1-469); conditions: protein: recombinant; tags: N-terminal GST; dsDNA, one strand shown
T8 sequence: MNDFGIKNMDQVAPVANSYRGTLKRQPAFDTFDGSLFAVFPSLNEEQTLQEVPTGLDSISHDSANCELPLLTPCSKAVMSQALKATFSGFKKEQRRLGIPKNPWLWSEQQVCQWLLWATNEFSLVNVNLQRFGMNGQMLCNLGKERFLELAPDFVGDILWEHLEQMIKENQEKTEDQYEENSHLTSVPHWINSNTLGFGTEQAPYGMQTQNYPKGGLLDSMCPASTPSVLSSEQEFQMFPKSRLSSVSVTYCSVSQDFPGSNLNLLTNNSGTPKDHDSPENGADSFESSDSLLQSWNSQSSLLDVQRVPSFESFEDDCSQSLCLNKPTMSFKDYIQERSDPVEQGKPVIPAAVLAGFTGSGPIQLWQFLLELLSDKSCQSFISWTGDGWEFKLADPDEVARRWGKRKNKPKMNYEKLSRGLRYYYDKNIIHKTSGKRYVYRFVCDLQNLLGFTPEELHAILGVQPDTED
Procedure, shortened: as §1

[14] = target: T9, SPDEF (Homo sapiens, UniProt O95238 1-335); conditions: protein: recombinant; tags: N-terminal GST; dsDNA, one strand shown
T9 sequence: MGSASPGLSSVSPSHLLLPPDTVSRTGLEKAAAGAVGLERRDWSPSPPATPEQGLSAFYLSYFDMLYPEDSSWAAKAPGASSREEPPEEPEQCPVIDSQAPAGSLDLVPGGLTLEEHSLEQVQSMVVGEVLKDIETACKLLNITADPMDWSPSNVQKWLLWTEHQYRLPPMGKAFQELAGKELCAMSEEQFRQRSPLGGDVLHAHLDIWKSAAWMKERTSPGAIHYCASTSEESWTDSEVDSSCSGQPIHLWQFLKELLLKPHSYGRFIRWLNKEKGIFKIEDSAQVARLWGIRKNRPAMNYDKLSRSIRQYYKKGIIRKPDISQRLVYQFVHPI
Procedure, shortened: as §1

[15] = target: T10, ETV7 (Homo sapiens, UniProt Q9Y603 1-341); conditions: protein: recombinant; tags: N-terminal GST; dsDNA, one strand shown
T10 sequence: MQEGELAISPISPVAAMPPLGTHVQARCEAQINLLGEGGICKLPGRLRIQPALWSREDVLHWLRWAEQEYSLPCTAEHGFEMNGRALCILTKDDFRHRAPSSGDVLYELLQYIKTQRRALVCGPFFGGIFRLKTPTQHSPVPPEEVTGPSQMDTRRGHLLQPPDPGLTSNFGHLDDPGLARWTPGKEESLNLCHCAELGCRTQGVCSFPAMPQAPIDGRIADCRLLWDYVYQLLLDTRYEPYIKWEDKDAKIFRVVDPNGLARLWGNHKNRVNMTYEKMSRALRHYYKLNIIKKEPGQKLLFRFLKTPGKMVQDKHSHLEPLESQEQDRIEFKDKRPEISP
Procedure, shortened: as §1

[16] = target: T11, ELF5 (Homo sapiens, UniProt Q9UKW6-2 1-255); conditions: protein: recombinant; tags: N-terminal GST; dsDNA, one strand shown
T11 sequence: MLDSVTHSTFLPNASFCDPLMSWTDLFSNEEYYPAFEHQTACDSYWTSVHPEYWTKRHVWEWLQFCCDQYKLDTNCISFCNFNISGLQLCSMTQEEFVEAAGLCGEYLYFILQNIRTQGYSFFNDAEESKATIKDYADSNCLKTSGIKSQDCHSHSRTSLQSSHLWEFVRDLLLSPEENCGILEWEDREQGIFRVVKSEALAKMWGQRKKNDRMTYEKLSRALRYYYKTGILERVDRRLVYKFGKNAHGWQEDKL
Procedure, shortened: as §1

[17] = target: T12, ETV3 (Homo sapiens, UniProt P41162-2 1-143); conditions: protein: recombinant; tags: N-terminal GST; dsDNA, one strand shown
T12 sequence: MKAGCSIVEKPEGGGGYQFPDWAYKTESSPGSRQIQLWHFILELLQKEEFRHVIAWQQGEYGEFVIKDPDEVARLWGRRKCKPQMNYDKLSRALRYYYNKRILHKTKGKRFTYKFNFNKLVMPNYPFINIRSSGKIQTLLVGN
Procedure, shortened: as §1

[18] = target: ETV6 (Homo sapiens, UniProt P41212 1-452); conditions: protein: recombinant; tags: N-terminal GST; dsDNA, one strand shown
Procedure, shortened: as §1

Chain of ETV6 (P41212 whole entry): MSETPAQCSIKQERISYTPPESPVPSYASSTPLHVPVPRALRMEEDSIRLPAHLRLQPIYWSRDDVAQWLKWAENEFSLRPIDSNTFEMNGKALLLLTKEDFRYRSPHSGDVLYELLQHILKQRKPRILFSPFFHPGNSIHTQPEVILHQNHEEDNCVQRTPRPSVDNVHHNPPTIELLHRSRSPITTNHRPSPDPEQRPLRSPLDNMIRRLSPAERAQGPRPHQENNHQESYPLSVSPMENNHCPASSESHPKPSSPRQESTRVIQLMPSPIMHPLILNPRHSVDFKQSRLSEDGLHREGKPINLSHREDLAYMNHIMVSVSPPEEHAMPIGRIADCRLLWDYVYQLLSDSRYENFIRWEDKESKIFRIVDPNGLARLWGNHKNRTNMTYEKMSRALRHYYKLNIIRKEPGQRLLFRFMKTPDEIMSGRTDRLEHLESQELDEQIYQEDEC
Chain of HSF1 (Q00613 whole entry): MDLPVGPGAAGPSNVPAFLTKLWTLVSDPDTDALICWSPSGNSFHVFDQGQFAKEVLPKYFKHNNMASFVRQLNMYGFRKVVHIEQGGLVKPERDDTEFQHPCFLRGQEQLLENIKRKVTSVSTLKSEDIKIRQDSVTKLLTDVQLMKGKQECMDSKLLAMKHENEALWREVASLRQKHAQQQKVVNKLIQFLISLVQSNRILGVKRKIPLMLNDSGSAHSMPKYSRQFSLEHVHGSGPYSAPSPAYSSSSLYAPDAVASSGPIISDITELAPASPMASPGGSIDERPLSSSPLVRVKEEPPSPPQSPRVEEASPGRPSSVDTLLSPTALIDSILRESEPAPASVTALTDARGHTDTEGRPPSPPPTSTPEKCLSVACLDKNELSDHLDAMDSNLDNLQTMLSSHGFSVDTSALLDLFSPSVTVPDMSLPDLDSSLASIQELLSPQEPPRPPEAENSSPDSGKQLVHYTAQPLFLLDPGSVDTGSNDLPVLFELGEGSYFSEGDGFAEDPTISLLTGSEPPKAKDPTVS
Chain of CRX (O43186 whole entry): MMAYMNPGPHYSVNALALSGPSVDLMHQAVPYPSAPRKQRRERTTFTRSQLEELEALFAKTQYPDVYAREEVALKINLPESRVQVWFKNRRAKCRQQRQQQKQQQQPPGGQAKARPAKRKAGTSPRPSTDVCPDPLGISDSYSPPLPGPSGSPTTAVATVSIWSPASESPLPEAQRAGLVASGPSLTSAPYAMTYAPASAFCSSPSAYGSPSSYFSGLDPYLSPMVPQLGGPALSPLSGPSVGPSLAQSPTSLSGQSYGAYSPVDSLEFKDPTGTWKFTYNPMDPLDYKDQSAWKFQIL
Chain of ELF4 (Q99607 whole entry): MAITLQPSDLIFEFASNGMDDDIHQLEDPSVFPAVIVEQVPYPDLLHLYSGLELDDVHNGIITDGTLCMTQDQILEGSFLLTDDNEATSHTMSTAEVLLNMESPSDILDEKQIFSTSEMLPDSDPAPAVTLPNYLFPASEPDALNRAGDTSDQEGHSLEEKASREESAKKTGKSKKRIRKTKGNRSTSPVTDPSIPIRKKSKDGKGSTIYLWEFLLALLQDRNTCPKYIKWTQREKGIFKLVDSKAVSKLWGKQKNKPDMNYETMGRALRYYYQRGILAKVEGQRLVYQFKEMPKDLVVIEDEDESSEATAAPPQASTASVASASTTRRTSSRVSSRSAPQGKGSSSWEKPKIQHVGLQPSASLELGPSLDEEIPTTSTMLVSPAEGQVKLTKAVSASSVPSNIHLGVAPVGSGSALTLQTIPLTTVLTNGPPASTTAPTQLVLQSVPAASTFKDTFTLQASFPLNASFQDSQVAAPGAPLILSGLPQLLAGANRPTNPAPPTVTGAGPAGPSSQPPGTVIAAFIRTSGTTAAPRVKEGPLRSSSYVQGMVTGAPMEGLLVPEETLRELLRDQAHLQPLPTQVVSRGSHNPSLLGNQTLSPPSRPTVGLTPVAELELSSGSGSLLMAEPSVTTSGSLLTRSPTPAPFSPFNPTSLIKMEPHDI
Chain of ETV5 (P41161 whole entry): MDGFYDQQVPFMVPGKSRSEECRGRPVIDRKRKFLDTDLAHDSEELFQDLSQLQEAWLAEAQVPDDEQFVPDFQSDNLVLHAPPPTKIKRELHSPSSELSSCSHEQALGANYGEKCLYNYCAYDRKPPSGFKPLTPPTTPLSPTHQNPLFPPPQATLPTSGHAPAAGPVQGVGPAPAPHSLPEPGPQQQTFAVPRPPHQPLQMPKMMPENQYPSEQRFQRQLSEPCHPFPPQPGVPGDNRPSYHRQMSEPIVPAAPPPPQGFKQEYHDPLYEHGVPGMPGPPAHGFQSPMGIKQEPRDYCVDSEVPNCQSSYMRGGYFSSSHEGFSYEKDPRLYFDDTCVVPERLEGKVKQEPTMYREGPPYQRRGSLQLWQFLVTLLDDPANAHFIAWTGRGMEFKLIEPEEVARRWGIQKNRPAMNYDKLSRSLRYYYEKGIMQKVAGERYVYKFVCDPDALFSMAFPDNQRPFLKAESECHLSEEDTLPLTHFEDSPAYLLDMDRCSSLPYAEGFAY
Chain of ETV1 (P50549 whole entry): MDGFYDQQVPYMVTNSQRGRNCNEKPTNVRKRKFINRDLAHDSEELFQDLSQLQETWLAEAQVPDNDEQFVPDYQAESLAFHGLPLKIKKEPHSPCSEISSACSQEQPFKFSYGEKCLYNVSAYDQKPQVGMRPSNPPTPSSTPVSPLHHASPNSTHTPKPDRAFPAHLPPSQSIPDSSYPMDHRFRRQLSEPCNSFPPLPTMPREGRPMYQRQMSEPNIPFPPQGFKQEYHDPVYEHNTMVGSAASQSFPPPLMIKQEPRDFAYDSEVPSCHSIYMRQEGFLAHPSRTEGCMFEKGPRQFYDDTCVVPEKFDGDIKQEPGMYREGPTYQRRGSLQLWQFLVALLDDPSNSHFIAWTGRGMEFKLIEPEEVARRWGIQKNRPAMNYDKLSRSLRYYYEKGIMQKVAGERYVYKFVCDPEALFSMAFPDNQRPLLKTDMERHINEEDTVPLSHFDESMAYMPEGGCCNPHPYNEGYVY

Q: What does the source list for CCGAAA?
A: binding signal [1]: 1.17 fold enrichment (6-mer frequency, TF over GST control); binding signal [2]: 1.25 fold enrichment (6-mer frequency, TF over GST control); binding signal [3]: 1.73 fold enrichment (6-mer frequency, TF over GST control); binding signal [4]: 1.31 fold enrichment (6-mer frequency, TF over GST control); binding signal [5]: 1.2 fold enrichment (6-mer frequency, TF over GST control); binding signal [6]: 1.14 fold enrichment (6-mer frequency, TF over GST control); binding signal [7]: 1.27 fold enrichment (6-mer frequency, TF over GST control); binding signal [8]: 1.17 fold enrichment (6-mer frequency, TF over GST control); binding signal [9]: 1.28 fold enrichment (6-mer frequency, TF over GST control); binding signal [10]: 1.23 fold enrichment (6-mer frequency, TF over GST control); binding signal [11]: 1.22 fold enrichment (6-mer frequency, TF over GST control); binding signal [12]: 1.2 fold enrichment (6-mer frequency, TF over GST control); binding signal [13]: 1.22 fold enrichment (6-mer frequency, TF over GST control); binding signal [14]: 1.17 fold enrichment (6-mer frequency, TF over GST control); binding signal [15]: 1.24 fold enrichment (6-mer frequency, TF over GST control); binding signal [16]: 1.18 fold enrichment (6-mer frequency, TF over GST control); binding signal [17]: 1.19 fold enrichment (6-mer frequency, TF over GST control); binding signal [18]: 1.28 fold enrichment (6-mer frequency, TF over GST control)
